Over roughly 16,000 sequences, “rpm ratio (pull-down/input)” has its median near 0.5; the highest 2% begin near 5.5. What follows is part of a selection rich in the highest values, with near analogues and random picks from the rest.

The test deals with T1, MBP-FoxP3dN (Mus musculus, UniProt Q99JB6 188-423).
T1 sequence: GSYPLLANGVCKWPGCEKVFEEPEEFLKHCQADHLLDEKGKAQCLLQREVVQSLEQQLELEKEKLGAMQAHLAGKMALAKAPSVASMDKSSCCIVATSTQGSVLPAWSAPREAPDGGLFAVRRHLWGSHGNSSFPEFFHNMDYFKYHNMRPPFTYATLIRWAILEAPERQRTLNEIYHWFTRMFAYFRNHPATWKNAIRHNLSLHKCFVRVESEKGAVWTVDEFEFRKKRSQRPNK
The test is described as follows: PD-seq (MBP pull-down with sequencing); 20 mM Tris-HCl pH 7.5, 100 mM NaCl, 1.5 mM MgCl2, 0.4 uM protein, 0.1 uM dsDNA library, 30 min, room temperature, amylose pull-down; high values mean tight binding. The following applies: protein: recombinant; tags: His6-MBP; chain copies: 2; dsDNA, one strand shown. A digest of the protocol: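 A fragment of mouse FoxP3 or FoxP1 without its N-terminus, carrying a His6-MBP tag and produced in E. coli, was combined at 0.4 µM with a 0.1 µM degenerate double-stranded DNA library filled in with Klenow. The mixture sat for 30 min at room temperature in Tris pH 7.5 buffer containing NaCl and MgCl2. Protein–DNA complexes were captured on amylose resin, washed three times, and the DNA was freed with proteinase K, barcoded by PCR and sequenced on Illumina. Binding is expressed as reads-per-million enrichment of pull-down over input, with replicates pooled.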
As for “GATGATTGTTCTCCCAGCTGATGAATTCTGCGGCTCGAGTAAACAAATTTTCCTAATCTTTCTGTTCAAGCGCCATCTAC”, the binding signal was 1.01 RPM ratio (pull-down/input).
For “GATGATTGTTCTCCCAGCTGATGAATTTAGAGGCTCGAGTAAACAAATTTTCCTAATCTTTCTGTTCAAGCGCCATCTAC”, the binding signal is 0.583 RPM ratio (pull-down/input).
As for “GATGATTGTTCTCCCAGCTGATGAATTGGTTTCCTCGAGTAAACAAATTTTCCTAATCTTTCTGTTCAAGCGCCATCTAC”, the figure is 1.54 RPM ratio (pull-down/input).
In the case of “GATGATTGTTCTCCCAGCTGATGAATTAAAGAATTCGAGTAAACAAATTTTCCTAATCTTTCTGTTCAAGCGCCATCTAC”, the binding signal is 0.677 RPM ratio (pull-down/input).
To “GATGATTGTTCTCCCAGCTGATGAATTTCATAACTCGAGTAAACAAATTTTCCTAATCTTTCTGTTCAAGCGCCATCTAC” belongs 0.332 RPM ratio (pull-down/input).
To “GATGATTGTTCTCCCAGCTGATGAATTTGGTGCATCGAGTAAACAAATTTTCCTAATCTTTCTGTTCAAGCGCCATCTAC” belongs 1.86 RPM ratio (pull-down/input); to “GATGATTGTTCTCCCAGCTGATGAATTGCGCATGTCGAGTAAACAAATTTTCCTAATCTTTCTGTTCAAGCGCCATCTAC”, 6.5 RPM ratio (pull-down/input); to “GATGATTGTTCTCCCAGCTGATGAATTTTCTGTATCGAGTAAACAAATTTTCCTAATCTTTCTGTTCAAGCGCCATCTAC”, 0.456 RPM ratio (pull-down/input).
As for “GATGATTGTTCTCCCAGCTGATGAATTGTCCTTTTCGAGTAAACAAATTTTCCTAATCTTTCTGTTCAAGCGCCATCTAC”, the figure is 0.39 RPM ratio (pull-down/input); as for “GATGATTGTTCTCCCAGCTGATGAATTGTTGTCCTCGAGTAAACAAATTTTCCTAATCTTTCTGTTCAAGCGCCATCTAC”, 5.63 RPM ratio (pull-down/input).
Turning to “GATGATTGTTCTCCCAGCTGATGAATTTGCAATTTCGAGTAAACAAATTTTCCTAATCTTTCTGTTCAAGCGCCATCTAC”, the binding signal is 2.77 RPM ratio (pull-down/input).
As for “GATGATTGTTCTCCCAGCTGATGAATTACTCTGCTCGAGTAAACAAATTTTCCTAATCTTTCTGTTCAAGCGCCATCTAC”, the figure is 0.3 RPM ratio (pull-down/input).
“GATGATTGTTCTCCCAGCTGATGAATTGCCTCCATCGAGTAAACAAATTTTCCTAATCTTTCTGTTCAAGCGCCATCTAC”: the binding signal is 1.28 RPM ratio (pull-down/input).
To “GATGATTGTTCTCCCAGCTGATGAATTTATTGACTCGAGTAAACAAATTTTCCTAATCTTTCTGTTCAAGCGCCATCTAC” belongs 5.75 RPM ratio (pull-down/input); to “GATGATTGTTCTCCCAGCTGATGAATTAGTTTTTTCGAGTAAACAAATTTTCCTAATCTTTCTGTTCAAGCGCCATCTAC”, 3.9 RPM ratio (pull-down/input); to “GATGATTGTTCTCCCAGCTGATGAATTTTATTGTTCGAGTAAACAAATTTTCCTAATCTTTCTGTTCAAGCGCCATCTAC”, 6.02 RPM ratio (pull-down/input).
To “GATGATTGTTCTCCCAGCTGATGAATTGCCTTTGTCGAGTAAACAAATTTTCCTAATCTTTCTGTTCAAGCGCCATCTAC” belongs 0.946 RPM ratio (pull-down/input); to “GATGATTGTTCTCCCAGCTGATGAATTGCGCGCATCGAGTAAACAAATTTTCCTAATCTTTCTGTTCAAGCGCCATCTAC”, 2.39 RPM ratio (pull-down/input).
Consider “GATGATTGTTCTCCCAGCTGATGAATTTCTGTAGTCGAGTAAACAAATTTTCCTAATCTTTCTGTTCAAGCGCCATCTAC”, for which the binding signal was 0.385 RPM ratio (pull-down/input).
For “GATGATTGTTCTCCCAGCTGATGAATTGTGTGTGTCGAGTAAACAAATTTTCCTAATCTTTCTGTTCAAGCGCCATCTAC”, the binding signal is 5.21 RPM ratio (pull-down/input).
To “GATGATTGTTCTCCCAGCTGATGAATTTGTTGATTCGAGTAAACAAATTTTCCTAATCTTTCTGTTCAAGCGCCATCTAC” belongs 7.3 RPM ratio (pull-down/input).
As for “GATGATTGTTCTCCCAGCTGATGAATTGTGTCCTTCGAGTAAACAAATTTTCCTAATCTTTCTGTTCAAGCGCCATCTAC”, the figure is 1.89 RPM ratio (pull-down/input); as for “GATGATTGTTCTCCCAGCTGATGAATTGTATCCTTCGAGTAAACAAATTTTCCTAATCTTTCTGTTCAAGCGCCATCTAC”, 1.61 RPM ratio (pull-down/input).
To “GATGATTGTTCTCCCAGCTGATGAATTCCGACTCTCGAGTAAACAAATTTTCCTAATCTTTCTGTTCAAGCGCCATCTAC” belongs 2.16 RPM ratio (pull-down/input).
As for “GATGATTGTTCTCCCAGCTGATGAATTCTGCGTCTCGAGTAAACAAATTTTCCTAATCTTTCTGTTCAAGCGCCATCTAC”, the binding signal is 4.55 RPM ratio (pull-down/input).
For “GATGATTGTTCTCCCAGCTGATGAATTTGCCAACTCGAGTAAACAAATTTTCCTAATCTTTCTGTTCAAGCGCCATCTAC”, the binding signal is 0.47 RPM ratio (pull-down/input).
As for “GATGATTGTTCTCCCAGCTGATGAATTGTGCGTGTCGAGTAAACAAATTTTCCTAATCTTTCTGTTCAAGCGCCATCTAC”, the figure is 6.18 RPM ratio (pull-down/input); as for “GATGATTGTTCTCCCAGCTGATGAATTTACCTCCTCGAGTAAACAAATTTTCCTAATCTTTCTGTTCAAGCGCCATCTAC”, 0.573 RPM ratio (pull-down/input).
As for “GATGATTGTTCTCCCAGCTGATGAATTCCAGTAATCGAGTAAACAAATTTTCCTAATCTTTCTGTTCAAGCGCCATCTAC”, the figure is 0.477 RPM ratio (pull-down/input).
On to “GATGATTGTTCTCCCAGCTGATGAATTCAAGTGTTCGAGTAAACAAATTTTCCTAATCTTTCTGTTCAAGCGCCATCTAC”, for which the binding signal was 0.65 RPM ratio (pull-down/input).
As for “GATGATTGTTCTCCCAGCTGATGAATTTCCGGTATCGAGTAAACAAATTTTCCTAATCTTTCTGTTCAAGCGCCATCTAC”, the figure is 0.44 RPM ratio (pull-down/input).
